Here are results for 39 sequences from the OligoGym collection.
Note: reference of the scale not given here.

One experiment addresses AACS. Put plainly: pooled miR-30 sensor sort-seq; sequence = guide strand. The settings on record: shRNA.
TACAGATCCAGGGTCTCGGGGT: the sensor-assay potency score (higher = more potent) is -0.361. As for TTTGACGGCAACTTCCACTTTC, the sensor-assay potency score (higher = more potent) is -0.286. For TGATTCTGCAGTAGTCGCCATG, the sensor-assay potency score (higher = more potent) was -0.951. TCTGTCATTCTCTTTGTGCCGC gave a sensor-assay potency score (higher = more potent) of 0.211.

For the sequence TTGATTCTGCAGTAGTCGCCAT, the sensor-assay potency score (higher = more potent) came to 0.104.

As to TTTTCTGCATAGTTGAGCCGAC, the sensor-assay potency score (higher = more potent) is -0.296. As to TTTCGATGTGTCCACAACCTCA, the sensor-assay potency score (higher = more potent) is -1.33.

In the case of TTACAGTGCACACGGGTGCGGC, the sensor-assay potency score (higher = more potent) was -0.808. The same measure, in the same setting: the figure for TAGCACAGGAGGATGTCACTGC is 0.828; for TTGGAATCTTTGAAAGGTCTAT it is 0.0735. Consider TAGGCCTTTAACCACCTGCTGC, for which the sensor-assay potency score (higher = more potent) is -1.19.

Consider TTGAGGGTGCCGTCACTCCGGC, for which the sensor-assay potency score (higher = more potent) is -1.01.

The target in the next experiment is AADACL2. Described as above. The settings on record: shRNA.
For the sequence TTTTATTTCAGCATCATTCTGC, the sensor-assay potency score (higher = more potent) worked out at 0.839. On to TAACTGAGAATCATTGGCCAAC, for which the sensor-assay potency score (higher = more potent) was -1.39. Consider TTCAGCATCATTCTGCACCTGT, for which the sensor-assay potency score (higher = more potent) was found to be 0.443. On to TTGTAACATACATAAGTCCATC, for which the sensor-assay potency score (higher = more potent) was -1.14. The same measure, in the same setting: the figure for TAAACAGATGTCTTGACTCCAG is -0.578. Take TAAATGTACAAGTTTTAGCGAT: the sensor-assay potency score (higher = more potent) was -0.754. For the sequence TAACATACATAAGTCCATCATC, the sensor-assay potency score (higher = more potent) is -1.34. As for TTTTTGGCAAGTACAATCGTAC, the sensor-assay potency score (higher = more potent) is -0.474. Same read-out and setting: the figure for TACAACAACAGCATCAAGCGTG is -0.148; for TTTTGTAAGAATTTTTTCCAAA it is -1.07; for TTGGCAAGTACAATCGTACTGG it is 0.407.

TATCTCTTATCCTAAGACCTAG: the sensor-assay potency score (higher = more potent) is -0.412.

Another experiment deals with AADACL3. The experiment is described as above. The settings on record: shRNA.
TACAACAGTGAATTGTCCCGGA returned a sensor-assay potency score (higher = more potent) of 0.727. As to TTTCATGATGACCTCTTGCCAG, the sensor-assay potency score (higher = more potent) was -1.07. The sequence TAGATCAGGATCTGAGCCCGGA had a sensor-assay potency score (higher = more potent) of 0.297. With TAGCAGATGAAACTCCAGGTGA, the sensor-assay potency score (higher = more potent) was -0.205.

Take TATGTCATCTTCTGCAATCAGG: the sensor-assay potency score (higher = more potent) is -1.03.

TTACTTCCAAGTAAGCAGCTTC registered a sensor-assay potency score (higher = more potent) of 0.308.

As to TTATGCTTAGGTAACTTGCGGT, the sensor-assay potency score (higher = more potent) was 0.0464.

On to TATGCTTAGGTAACTTGCGGTA, for which the sensor-assay potency score (higher = more potent) is -0.306. As for TTGTTGACAAACCACTGCGGCT, the sensor-assay potency score (higher = more potent) is -1.56.

Regarding TTTTCTTGTACAACAGTGAATT, the sensor-assay potency score (higher = more potent) was -1.64. Turning to TTCATGATGACCTCTTGCCAGG, the sensor-assay potency score (higher = more potent) is -1.37. ATCCGTGACCACAACATCGGGA gave a sensor-assay potency score (higher = more potent) of 0.0942.

The target in the next experiment is AATK. The experiment is described as above. The settings on record: shRNA.
For the sequence TTGCGTTCCAGGTCCTCGCAGA, the sensor-assay potency score (higher = more potent) was -0.188.

Take TTGATGGCAGACACCTCGCCAC: the sensor-assay potency score (higher = more potent) is -0.828. For the sequence TAGTCCTCTCTGTACTTGCAGT, the sensor-assay potency score (higher = more potent) was -1.18.
